Experimental findings from ChEMBL document CHEMBL1201862, “PubChem BioAssay data set” (2004) are described below.

The structures appear in SMILES notation. About 2,100 (0.53%) of roughly 400,000 compounds were called active. About 14% were inconclusive and are not listed. How the calls were made is not given here. This excerpt belongs to a sample that is enriched for actives.

In this experiment the target is Ataxin-2 (Homo sapiens) (UniProt Q99700). Briefly: qHTS for Inhibitors of ATXN expression. The class given is functional.
Sequence of Ataxin-2 (Homo sapiens) (Q99700 whole entry): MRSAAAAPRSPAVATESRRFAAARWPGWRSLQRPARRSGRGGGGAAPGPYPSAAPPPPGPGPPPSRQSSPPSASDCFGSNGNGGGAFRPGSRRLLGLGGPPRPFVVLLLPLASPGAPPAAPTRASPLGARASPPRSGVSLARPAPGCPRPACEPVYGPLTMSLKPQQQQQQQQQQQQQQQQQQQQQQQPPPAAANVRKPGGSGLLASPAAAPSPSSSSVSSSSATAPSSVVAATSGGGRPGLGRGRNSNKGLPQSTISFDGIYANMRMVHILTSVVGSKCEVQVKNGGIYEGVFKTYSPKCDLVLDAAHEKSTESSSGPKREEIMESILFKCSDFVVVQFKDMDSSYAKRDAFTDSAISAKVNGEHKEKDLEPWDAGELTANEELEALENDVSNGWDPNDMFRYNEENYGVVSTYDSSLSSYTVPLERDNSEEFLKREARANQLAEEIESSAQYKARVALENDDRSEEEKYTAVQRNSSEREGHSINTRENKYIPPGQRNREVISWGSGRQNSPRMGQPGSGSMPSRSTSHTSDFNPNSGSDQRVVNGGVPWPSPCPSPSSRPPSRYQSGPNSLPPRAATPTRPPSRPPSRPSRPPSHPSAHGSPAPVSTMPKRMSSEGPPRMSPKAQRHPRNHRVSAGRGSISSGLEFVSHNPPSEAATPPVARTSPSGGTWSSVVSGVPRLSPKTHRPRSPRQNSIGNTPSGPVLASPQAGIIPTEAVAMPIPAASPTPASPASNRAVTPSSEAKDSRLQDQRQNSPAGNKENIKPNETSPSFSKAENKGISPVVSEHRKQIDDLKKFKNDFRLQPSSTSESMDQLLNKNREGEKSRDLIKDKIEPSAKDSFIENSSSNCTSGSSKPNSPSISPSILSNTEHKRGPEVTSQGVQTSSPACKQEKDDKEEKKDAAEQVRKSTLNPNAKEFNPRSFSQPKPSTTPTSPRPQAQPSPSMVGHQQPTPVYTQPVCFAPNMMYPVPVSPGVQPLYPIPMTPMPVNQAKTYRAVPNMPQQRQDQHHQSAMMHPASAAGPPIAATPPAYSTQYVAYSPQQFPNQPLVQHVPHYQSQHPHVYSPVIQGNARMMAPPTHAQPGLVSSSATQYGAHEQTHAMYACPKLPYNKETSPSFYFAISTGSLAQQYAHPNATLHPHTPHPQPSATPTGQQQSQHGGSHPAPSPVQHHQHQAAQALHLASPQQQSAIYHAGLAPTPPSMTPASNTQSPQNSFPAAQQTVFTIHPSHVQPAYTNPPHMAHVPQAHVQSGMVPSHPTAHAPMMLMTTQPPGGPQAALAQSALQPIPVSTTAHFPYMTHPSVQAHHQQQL
Consider `CN(C)C(CN=C(S)Nc1cccc(Cl)c1)c1cccnc1` (stereo not given), for which the Potency result was “inactive”.
`CCn1c(SCC(=O)Nc2cccc(Cl)c2)nnc1-c1nonc1NC(C)=O`: the Potency entry is “inactive”.
Turning to `Oc1cnnc(Nc2ccc(Nc3ccccc3)cc2)n1`, the Potency entry is “inactive”.
In the case of `Cc1cc(C(=O)NCCN2CCOCC2)c2ccccc2n1`, the Potency entry is “inactive”.
With `O=S(=O)(NCc1ccccc1)c1ccc(S(=O)(=O)N2CCCC2)cc1`, the Potency result was “inactive”.
For `O=[N+]([O-])c1ccc(-c2nc(Nc3cccc(O)c3)c3ccccc3n2)cc1` the value was 31.6 µM (active); for `CS(=O)(=O)Nc1nc2n(n1)C(c1ccccc1)C=C(c1ccc(Br)cc1)N2` (stereo not given), “inactive”.
`Cc1cccn2c(=O)c3cc(C(=O)NCc4ccco4)c(=N)n(C4CCCCC4)c3nc12`: the Potency result is “inactive”.
The result for `O=C(Nc1ccc(F)cc1)c1cccc2ccccc12` reads “inactive”; that for `CCOc1ccc(N2CC(c3nc4ccccc4n3CCCOc3ccccc3)CC2=O)cc1` (stereo not given), 22.4 µM (active).
For `COc1ccc(CCNC(=O)c2ccc(CSc3ccccc3)o2)cc1`, the Potency result was “inactive”.
The result for `Nc1c(C(=O)N2CCCC2)sc2nc3c(cc12)CCCCCC3` reads “inactive”; that for `Cc1ccc(S(=O)(=O)NC(C)C(=O)OCC(=O)Nc2sccc2C(N)=O)cc1` (stereo not given), “inactive”.
The result for `Nc1cccc(N2C(=O)c3cccc4c(N)ccc(c34)C2=O)c1` reads “inactive”; that for `CC(C)(C)c1ccc2c(c1)OC(C(=O)N/N=C\c1ccncc1)CO2` (stereo not given), “inactive”.
For `CCN1CCC(O)(/C=C/c2ccc(C)cc2)C(C(=O)/C=C/c2ccc(C)cc2)C1` (stereo not given) the value was 31.6 µM (active).
On to `CCOC(=O)c1cc2c(=O)n3ccccc3nc2n(C(C)C)/c1=N/C(=O)C(C)(C)Oc1ccc(Cl)cc1`, for which the Potency entry is “inactive”.
In the case of `NC1=Nc2cccc3cccc1c23`, the Potency entry is “inactive”.
For `CCc1cc2c(COC(=O)c3cc(S(=O)(=O)N4CCOCC4)ccc3F)cc(=O)oc2cc1O` the value was “inactive”; for `O=c1oc2cc(O)ccc2c2ccccc12`, “inactive”; for `CCOc1ccc(-c2cn3c(n2)sc2cc(C(=O)NCCCN4CCCCCC4)ccc23)cc1`, 22.4 µM (active).
The result for `Cc1ccc(C2N(C)C(=O)c3ccccc3N2C)cc1` (stereo not given) reads “inactive”; that for `Cc1cc(C)c2oc(C(=O)N3CCN(C)CC3)cc(=O)c2c1`, “inactive”.
The result for `Cc1cccc(N2CCN(C(=O)Cn3ncc4c3-c3cc(C)ccc3OC4)CC2C)c1` (stereo not given) reads 39.8 µM (active); that for `CC(C)c1cc(NCCOCCO)n2c(nc3ccccc32)c1C#N`, “inactive”.
`CCOC(=O)c1cnc(-c2ccccc2O)nc1Cl`: the Potency result was “inactive”.
The result for `O=C(N/N=C/c1cn(Cc2ccccc2)c2ccccc12)c1ccncc1` reads “inactive”; that for `N#Cc1c(N)n(Cc2ccccc2)c(=O)c2cc([N+](=O)[O-])ccc12`, “inactive”.
The result for `COC(=O)C1CCN(C(=O)COC(=O)c2oc3ccc(OC)cc3c2C)CC1` reads “inactive”; that for `CCc1ccc(OCCSc2nc3ccccc3n2CC(=O)N2CCCCC2)cc1`, 39.8 µM (active).
The result for `C=CC[C@@H](Cc1ccc(F)cc1)C(=O)OC[C@@H]1CCCN1C(=O)[C@H](CC=C)CC(=O)N[C@H](CO)Cc1ccccc1` reads 39.8 µM (active); that for `Cc1cc(C2(c3ccc(O)c(C)c3)C(=O)N(C)c3ccc(Br)cc32)ccc1O`, 44.7 µM (active); that for `COc1ccc(C2C3=C(O)CC(C)(C)CC3=Nc3c2c(=O)n(C)c(=O)n3C)cc1OC` (stereo not given), “inactive”.
`CN(C)c1ccc(C=Cc2cnccn2)cc1`: the Potency entry is “inactive”.
As for `COc1ccc(-c2csc(NC(=O)c3c(C)noc3C)n2)cc1OC`, the Potency result is “inactive”.
For `COc1ccc(CC(=O)Nc2cccc(-c3nnc(-c4ccccc4)o3)c2)cc1OC` the value was 10 µM (active); for `COC(=O)c1ccc(NCc2cc(O)ccc2O)cc1O`, 39.8 µM (active); for `Cn1c(COc2ccc(C(=O)O)cc2)nc2ccccc21`, “inactive”.
Regarding `COc1ccc(C(=O)/C=C/C(=O)N(Cc2ccccc2OC)C(C(=O)NC2CCCCC2)c2ccncc2)c(O)c1` (stereo not given), the Potency is 26.7 µM (active).
For `O=C(NC(=O)c1ccccc1Cl)C(=O)Nc1ccc(Cl)cc1` the value was “inactive”; for `COC(=O)CCS(=O)(=O)c1nc(-c2ccccc2)cc(C(F)(F)F)n1`, 39.8 µM (active); for `CC(C)C[C@H](NC(=O)c1[nH]cnc1C(=O)N1CCN(C(=O)OC(C)(C)C)CC1)C(=O)OCc1ccccc1`, 35.5 µM (active).
`CCN(CC)C(=O)c1cccc(-c2csc(C(C)(O)c3cccc(OC)c3)n2)c1` (stereo not given): the Potency is 35.5 µM (active).
For `Cc1ccsc1C(=O)OCC(=O)Nc1cccc(F)c1` the value was “inactive”.
As for `CN(C)c1ccc(/C=C2\Oc3ccc(C#Cc4cccc(N)c4)cc3C2=O)cc1`, the Potency entry is “inactive”.
For `Cc1ccc(C)n1NC(=O)c1ccc([N+](=O)[O-])cc1` the value was “inactive”.
For `O=[N+]([O-])c1cc(S(=O)(=O)N2CCCCCC2)ccc1F` the value was 35.5 µM (active); for `CCN(C(=O)CSc1nnc(C2CC2)n1-c1ccccc1)C1CCS(=O)(=O)C1` (stereo not given), “inactive”; for `CCCCOC(=O)c1ccc(NC(=O)/C(C#N)=C/c2ccc(-c3ccccc3)o2)cc1`, “inactive”.
For `Brc1ccc2nc(-c3cccs3)c(NCC3CCCO3)n2c1` (stereo not given) the value was “inactive”.
`CC(C)CN(CC(C)C)C(=O)c1cc2c(=O)n3ccccc3nc2s1`: the Potency result is “inactive”.
Regarding `COc1cccc(NC(=O)C(=O)NCC2CCCN2S(=O)(=O)c2cccs2)c1` (stereo not given), the Potency entry was “inactive”.
Consider `COc1cccc(C2C=C(c3ccc(OC)cc3OC)Nc3nnnn32)c1` (stereo not given), for which the Potency entry is “inactive”.
For `COC(=O)Cc1c(C)c2ccc3c(c2oc1=O)CN(Cc1ccccc1OC)CO3` the value was “inactive”; for `Cc1cccc(COC[C@H](CC(C)C)N2CCN(C(=O)c3ccc(C(F)(F)F)cc3)CCC2=O)c1`, 35.5 µM (active); for `CCCCNc1c(-c2ccc(OC)c(Sc3ccc(OC)cc3)c2)nc2cnccn12`, “inactive”.
The result for `CSc1ncc(C(=O)Nc2ccccc2Cl)c(C)n1` reads “inactive”; that for `CCOC(=O)C1(Cc2cccc(F)c2)CCN(Cc2cn(CC)nc2C)CC1`, “inactive”; that for `COc1ccc(S(=O)(=O)N2CCOCC2)cc1NC(=O)COC(=O)c1oc2ccccc2c1C`, “inactive”.
As to `CCc1nnc(NS(=O)(=O)c2ccc(N/C=C\C(=O)c3cccc(OC)c3)cc2)s1`, the Potency entry was “inactive”.
The result for `Cn1nnnc1SCC1=C(C(=O)O)N2C(=O)C(NC(=O)Cn3nc(C(F)F)cc3C3CC3)C2SC1` (stereo not given) reads “inactive”.
For `CCOC(=O)C1=C(O)c2ccccc2C(=O)/C1=C\c1ccc(C)cc1` the value was 39.8 µM (active); for `Cc1cc(/C=C(\C#N)C(=O)Nc2ccccc2F)c(C)[nH]1`, “inactive”.
The result for `CCOC(=O)c1sc(-c2ccc(C(F)(F)F)cc2)nc1O` reads “inactive”; that for `CN(C)c1ccc(/C=N/CCc2ccc(S(N)(=O)=O)cc2)cc1`, “inactive”; that for `CC1=CC(=Nc2c(C)n(C)n(-c3ccccc3)c2=O)C=C(C)C1=O`, 35.5 µM (active).
`CC1(C)C(=O)C=CC(=O)C(C)(C)C(=O)C=CC(=O)C(C)(C)C2=CC=C(O2)C(C)(C)C(=O)C=CC1=O`: the Potency was 39.8 µM (active).
For `COc1ccc(OC(C)C(=O)N(C)Cc2nc(-c3ccc(C)cc3)no2)cc1` (stereo not given) the value was “inactive”; for `CCCCC[C@H](O)/C=C/[C@H]1CCC(=O)[C@@H]1CCCCCCC(=O)N1CCCCC1CO` (stereo not given in full), 39.8 µM (active).
For `O=c1cc(Cl)c(-c2ccccc2)nn1Cc1ccc(Cl)cc1` the value was “inactive”.
